In PubChem BioAssay AID1159580 (chemical genetic matrix, 2015):
Among all 5,500 compounds or so, about 2,000 (36%) were called active. Another 18% or so got no clear call; they are omitted. No stated cut-off is given here; in the data, active means normalized growth mostly below about 0.91 (no sharp cut-off); inconclusive means no clear call, values can overlap the other calls; inactive means mostly above about 0.92. The list shows a part of the results.

Test: chemical genetic growth profiling, strain panel (AID 1159580);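 further: tested at 20 µM; growth read once vehicle control cultures reached saturation at 30 °C; 1 = growth at the plate median or of vehicle wells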
Conditions: S. cerevisiae deletion strains, growth OD

Measured: normalized growth

CCC(=O)OCC(=O)C1(OC(=O)CC)C(C)CC2C3C(Cl)CC4=CC(=O)C=CC4(C)C3C(O)CC21C (stereo not given)
inactive: locus YAL021C, strain ccr4, stronger effect = lower value 1.02 | locus YAL026C, strain drs2, stronger effect = lower value 1.03 | locus YAL030W, strain snc1, stronger effect = lower value 1.01 | locus YBL061C, strain skt5, stronger effect = lower value 1.01 | locus YBR009C, strain hhf1, stronger effect = lower value 1.09 | locus YBR023C, strain chs3, stronger effect = lower value 1.02 | locus YBR171W, strain sec66, stronger effect = lower value 1.04 | locus YBR231C, strain swc5, stronger effect = lower value 1.02 | locus YBR279W, strain paf1, stronger effect = lower value 1.01 | locus YCL011C, strain gbp2, stronger effect = lower value 1.06 | locus YCL016C, strain dcc1, stronger effect = lower value 1.04 | locus YCL069W, strain vba3, stronger effect = lower value 1.04 | locus YCR088W, strain abp1, stronger effect = lower value 1.03 | locus YDL005C, strain med2, stronger effect = lower value 1.02 | locus YDL040C, strain nat1, stronger effect = lower value 1.01 | locus YDR001C, strain nth1, stronger effect = lower value 1.04 | locus YDR069C, strain doa4, stronger effect = lower value 1.02 | locus YDR137W, strain rgp1, stronger effect = lower value 1.03 | locus YDR159W, strain sac3, stronger effect = lower value 1.01 | locus YDR195W, strain ref2 1 | locus YDR297W, strain sur2, stronger effect = lower value 1.03 | locus YDR334W, strain swr1, stronger effect = lower value 1.02 | locus YDR335W, strain msn5, stronger effect = lower value 1.05 | locus YDR392W, strain spt3, stronger effect = lower value 1.08 | locus YEL003W, strain gim4, stronger effect = lower value 1.04 | locus YEL037C, strain rad23, stronger effect = lower value 1.05 | locus YEL061C, strain CIN8 (second series), stronger effect = lower value 1.02 | locus YER015W, strain faa2, stronger effect = lower value 1.01 | locus YER016W, strain bim1, stronger effect = lower value 1.04 | locus YER111C, strain swi4, stronger effect = lower value 1.04 | locus YER155C, strain BEM2 (second series), stronger effect = lower value 1.08 | locus YFR010W, strain ubp6, stronger effect = lower value 1.02 | locus YGL167C, strain pmr1, stronger effect = lower value 1.06 | locus YGL173C, strain kem1, stronger effect = lower value 1.02 | locus YGL227W, strain vid30, stronger effect = lower value 1.01 | locus YGL240W, strain doc1, stronger effect = lower value 1.01 | locus YGL253W, strain hxk2, stronger effect = lower value 1.02 | locus YHR013C, strain ard1, stronger effect = lower value 1.08 | locus YHR027C, strain rpn1, stronger effect = lower value 1.03 | locus YHR142W, strain chs7, stronger effect = lower value 1.04 | locus YJL092W, strain hpr5, stronger effect = lower value 1.04 | locus YJL095W, strain BCK1 (second series), stronger effect = lower value 1.06 | locus YJL115W, strain asf1, stronger effect = lower value 1.02 | locus YJL129C, strain trk1, stronger effect = lower value 0.987 | locus YJL154C, strain vps35, stronger effect = lower value 1.03 | locus YJL164C, strain tpk1, stronger effect = lower value 1.07 | locus YJL166W, strain qcr8, stronger effect = lower value 1 | locus YKL160W, strain elf1, stronger effect = lower value 1.04 | locus YKR026C, strain gcn3, stronger effect = lower value 1.03 | locus YKR091W, strain srl3, stronger effect = lower value 1.03 | locus YLL001W, strain dnm1, stronger effect = lower value 1.06 | locus YLL026W, stronger effect = lower value 1.04 | locus YLL041C, strain sdh2, stronger effect = lower value 1.05 | locus YLR027C, strain aat2, stronger effect = lower value 1.06 | locus YLR221C, strain rsa3, stronger effect = lower value 1.07 | locus YLR258W, strain gsy2, stronger effect = lower value 1.07 | locus YLR262C, strain YPT6 (second series), stronger effect = lower value 1.04 | locus YLR320W, strain mms22, stronger effect = lower value 1.02 | locus YLR342W, strain FKS1, stronger effect = lower value 1.03 | locus YLR357W, strain rsc2, stronger effect = lower value 1.09 | locus YLR370C, strain arc18, stronger effect = lower value 1.03 | locus YLR384C, strain iki3, stronger effect = lower value 1.03 | locus YML120C, strain ndi1, stronger effect = lower value 1.02 | locus YMR058W, strain fet3, stronger effect = lower value 1.02 | locus YMR125W, strain sto1, stronger effect = lower value 1.07 | locus YMR129W, stronger effect = lower value 1.03 | locus YMR205C, strain PFK2, stronger effect = lower value 1.02 | locus YMR231W, strain pep5, stronger effect = lower value 1.03 | locus YNL071W, strain lat1, stronger effect = lower value 1.02 | locus YNL209W, strain ssb2, stronger effect = lower value 1.01 | locus YNL248C, strain rpa49, stronger effect = lower value 1.03 | locus YNL322C, strain KRE1 (second series), stronger effect = lower value 1.01 | locus YNR049C, strain mso1, stronger effect = lower value 1.03 | locus YOR001W, strain rrp6, stronger effect = lower value 1.04 | locus YOR070C, strain gyp1, stronger effect = lower value 1.02 | locus YOR080W, strain dia2, stronger effect = lower value 1.02 | locus YOR083W, strain WHI5, stronger effect = lower value 1.04 | locus YOR106W, strain vam3, stronger effect = lower value 1 | locus YOR265W, strain rbl2, stronger effect = lower value 1.02 | locus YOR270C, strain vph1, stronger effect = lower value 0.923 | locus YOR290C, strain snf2, stronger effect = lower value 1.06 | locus YPL051W, strain arl3, stronger effect = lower value 1.04 | locus YPL078C, strain atp4, stronger effect = lower value 0.999 | locus YPL106C, strain sse1, stronger effect = lower value 1.12 | locus YPL240C, strain hsp82, stronger effect = lower value 1.02
